From PubChem BioAssay (NCI) come the findings set out here.

Some test systems named below: NCI-H23 lung; NCI-H226 lung; NCI-H322M lung; HOP-62 NSCLC; NCI-H460 lung; NCI-H522 lung; A549/ATCC NSCLC; 786-0 renal; COLO 205 colon; DU-145 prostate; K-562 leukemia; MALME-3M melanoma; MDA-MB-231 breast; RXF 393 renal; SF-268 CNS; SF-539 CNS; UACC-257 melanoma; M14 melanoma; SF-295 CNS; HCT-15 colon.
Holding throughout (test): NCI-60 one-dose screen, 48 h (100 = growth as untreated, 0 = no growth, -100 = all killed)
What all share (conditions): 10 µM unless noted

Structures are written as SMILES. This is part of a sample that, as a whole, favours compounds with a hit. Of some 83,000 tested, about 20% had one in any assay.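 48-hour exposure, single concentration, 96-well plates; percent growth endpoint where 0 means no net growth. Active: below 10.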 A number with no mark means an inactive call. Active and inactive are the calls of the source.

Regarding `C[n+]1ccc(C#N)c2ccccc21`, the growth with NCI-H23 lung was 94.7%; in the test on NCI-H226 lung it was 93.3%; in the test with NCI-H322M lung, 98%; in the test on HOP-62 NSCLC it was 94.4%; with NCI-H460 lung it was 109%; in the test on NCI-H522 lung, 68.2%. Further, the growth with A549/ATCC NSCLC is 106%; with 786-0 renal it was 90.2%; in the test with COLO 205 colon it was 48.8%; in the test with DU-145 prostate, 91.8%; with K-562 leukemia, 84.8%; in the test with MALME-3M melanoma, 26.7%. In addition, the growth is 101% in the test with MDA-MB-231 breast; 78.8% in the test with RXF 393 renal; 92% with SF-268 CNS; 99.5% in the test with SF-539 CNS; 110% in the test on UACC-257 melanoma; 98.6% in the test with M14 melanoma.
As to `O=C1C(Cl)=C(N=Nc2c(Cl)c(O)c3ccccc3c2O)C(=O)c2ccccc21`, the growth with NCI-H23 lung is 68.2%; in the test with NCI-H226 lung, 90.1%; in the test on NCI-H322M lung, 45%; in the test with HOP-62 NSCLC, 52.1%; with NCI-H460 lung it was 55.7%; in the test with NCI-H522 lung, 72.7%. In addition, the growth is 51.9% in the test with A549/ATCC NSCLC; 98.4% in the test on 786-0 renal; 86.7% in the test on COLO 205 colon; 81.3% in the test with DU-145 prostate; 37.1% in the test on K-562 leukemia; 43.1% in the test with MALME-3M melanoma. Also, the growth with MDA-MB-231 breast was 61.2%; in the test with RXF 393 renal, 88.5%; in the test with SF-268 CNS it was 77.9%; with SF-295 CNS, 33.2%; with SF-539 CNS, 96.2%; with M14 melanoma it was 59.5%. Also, the growth in the test with HCT-15 colon was 61.7%.
Take `NNC(=O)NO`: the growth in the test with NCI-H23 lung is 98.6%; in the test on NCI-H226 lung, 103%; in the test on NCI-H322M lung, 93%; with HOP-62 NSCLC, 88.9%; in the test with NCI-H460 lung, 105%; in the test on NCI-H522 lung, 86%. The growth was 101% in the test with A549/ATCC NSCLC; 98.5% in the test with 786-0 renal; 111% with COLO 205 colon; 109% with DU-145 prostate; 94.8% in the test with K-562 leukemia; 98.6% with MALME-3M melanoma. Besides, the growth in the test on MDA-MB-231 breast is 122%; in the test with RXF 393 renal, 115%; in the test on SF-268 CNS, 104%; with SF-539 CNS it was 104%; with UACC-257 melanoma, 112%; with M14 melanoma it was 102%. Further, the growth with HCT-15 colon is 102%.
For the molecule `CN(CC(=O)Nc1nc2ccccc2[nH]1)S(=O)(=O)c1ccc(Cl)cc1`, the growth with NCI-H23 lung was 126%; in the test on NCI-H226 lung it was 81.7%; in the test with NCI-H322M lung, 98.3%; in the test on HOP-62 NSCLC, 69.4%; in the test with NCI-H460 lung it was 45.3%; in the test with NCI-H522 lung, 80.6%. Moreover, the growth in the test on A549/ATCC NSCLC was 111%; in the test with 786-0 renal, 91.9%; with COLO 205 colon, 95.6%; in the test with DU-145 prostate, 89.9%; with K-562 leukemia, 95.7%; in the test on MALME-3M melanoma, 100%. Besides, the growth in the test with MDA-MB-231 breast is 99.6%; with RXF 393 renal, 122%; in the test on SF-268 CNS it was 67%; with SF-295 CNS, 38.4%; in the test with SF-539 CNS it was 88.5%; in the test on M14 melanoma, 95.7%. Also, in the test on HCT-15 colon, the growth is 90.8%.
Take `CN(C(=O)c1ccccc1)N(C)C(=O)c1ccccc1`: the growth in the test with NCI-H23 lung is 110%; in the test on NCI-H226 lung, 112%; in the test on NCI-H322M lung, 96.6%; with HOP-62 NSCLC, 94.7%; with NCI-H460 lung, 109%; in the test on NCI-H522 lung it was 102%. Further, the growth in the test with A549/ATCC NSCLC is 103%; with 786-0 renal it was 100%; with COLO 205 colon it was 102%; in the test on DU-145 prostate, 121%; in the test with K-562 leukemia it was 107%; with MALME-3M melanoma, 94.4%. In addition, the growth is 107% in the test on MDA-MB-231 breast; 122% in the test with RXF 393 renal; 116% in the test with SF-268 CNS; 108% in the test with SF-539 CNS; 113% in the test with UACC-257 melanoma; 99.2% with M14 melanoma. In addition, the growth in the test with HCT-15 colon was 111%.
For `O=C(OCCBr)c1ccc(Cl)c([N+](=O)[O-])c1`, the growth in the test with NCI-H23 lung was 104%; in the test with NCI-H226 lung, 126%; with NCI-H322M lung it was 28.6%; in the test on HOP-62 NSCLC, 131%; in the test with NCI-H460 lung it was 103%; in the test on NCI-H522 lung, 8.61% (active). The growth with A549/ATCC NSCLC was 104%; in the test on 786-0 renal, 102%; in the test with COLO 205 colon, 106%; in the test with DU-145 prostate it was 14.6%; with K-562 leukemia, 82.9%; in the test on MALME-3M melanoma it was 97.2%. In addition, the growth with MDA-MB-231 breast is 92%; with RXF 393 renal it was 132%; with SF-268 CNS it was 100%; with SF-539 CNS, 102%; with UACC-257 melanoma it was 86.8%; in the test with M14 melanoma, 91.8%. The growth in the test with HCT-15 colon was 90.9%.
Consider `CC(c1cc(Cl)ccc1O)c1cc(Cl)ccc1O`, for which the growth in the test with NCI-H23 lung was 17.9%; with NCI-H226 lung, 82.5%; with NCI-H322M lung it was 80%; with HOP-62 NSCLC, 84.3%; in the test with NCI-H460 lung, 15.7%; in the test on NCI-H522 lung, -39.3% (active). Moreover, the growth is 29.3% with A549/ATCC NSCLC; 90% with 786-0 renal; 41.2% in the test with COLO 205 colon; 50.7% in the test with DU-145 prostate; 28.7% in the test with K-562 leukemia; 16.5% in the test on MALME-3M melanoma. The growth was 43.8% in the test with MDA-MB-231 breast; 49.6% with RXF 393 renal; 35% with SF-268 CNS; 45.9% in the test with SF-295 CNS; 33% in the test on UACC-257 melanoma; 22.7% with M14 melanoma. In the test on HCT-15 colon, the growth is 29.7%.
In the case of `Nc1ccc2c(c1)/C(=N/O)c1cc([N+](=O)[O-])ccc1-2`, the growth in the test with NCI-H23 lung is 71.5%; in the test on NCI-H226 lung it was 76.3%; in the test on NCI-H322M lung, 42%; in the test with HOP-62 NSCLC, 91.7%; in the test with NCI-H460 lung it was 27.3%; in the test with NCI-H522 lung it was 55.1%. In addition, the growth in the test with A549/ATCC NSCLC is 49.2%; in the test on 786-0 renal, 63.1%; in the test with COLO 205 colon it was 104%; with DU-145 prostate, 46.4%; with K-562 leukemia, 22.9%; in the test with MALME-3M melanoma it was 57.9%. Besides, the growth in the test with MDA-MB-231 breast was 91.7%; in the test on RXF 393 renal, 85%; with SF-268 CNS it was 62.6%; in the test on SF-539 CNS, 60.1%; in the test with UACC-257 melanoma it was 81%; in the test with M14 melanoma, 49.4%. Further, in the test on HCT-15 colon, the growth is 61.2%.
